Sa growth 42C = S. aureus growth inhibition | S. aureus RN4220 growth, OD600, 20 h, 42 °C; active compounds read low | relative growth, % (concentration not given with the values) | hit rate 0.53% among 170,000;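 active means relative growth at most 50% at the other temperature and 20+ points below 30 °C, or under 10% at both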
Sa helicase inh = blocks Staphylococcus aureus DNA helicase. purified S. aureus helicase, fluorescence unwinding assay. inhibition, % (no concentration beside the values). hit rate 0.05% among 120,000. AID 485395; in the data active means inhibition above about 25%, passing the limit was not always enough;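 further: 0% = mean of negative control wells and 100% = mean of positive control wells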
Starred values were filed as active, the others as inactive; / = no result given. Shown are actives, neighbours in structure and some others; about 0.52% of the full set was active somewhere.

SMILES | Sa growth 42C | Sa helicase inh
COc1ccc(-n2c(=O)c3ccccc3n(Cc3ccccc3)c2=O)cc1OC | 104 | 11
Cc1nnc(SCC(=O)NC2CCCCCC2)[nH]c1=O | 0.2* | 12
CCOC(=O)CCn1cc(F)c(=O)[nH]c1=O | 95 | 8
CC(C)CCC1(C)NC(=O)N(CC(=O)c2ccc3c(c2)OCO3)C1=O (centres undefined) | 121 | -7
CSc1c(-c2ccc(Cl)cc2)[nH]c2ccccc12 | 21* | /
CC(C)(C)S(=O)(=O)c1ccsc1 | 102 | -9
CC1CCN(Cn2nc(-c3ccc4c(c3)OCO4)oc2=S)CC1 | 42* | -7
CCCN1C(C(=O)c2ccccc2)=C(OC(=O)c2ccc(F)cc2)c2ccccc2S1(=O)=O | 26 | /
CS(=O)(=O)c1ccc(-c2csc(-c3cccs3)n2)cc1 | 96 | 15
C[N+]1(CC(=O)OC2CCCCCCCCCCC2)CCCC1 | 20* | 13
CCOc1ccc(CCNC(=O)c2ccc(CS(=O)Cc3cccc(Cl)c3)o2)cc1 (centres undefined) | 24* | /
CCOC(=O)Oc1cc2oc(=O)sc2cc1Cl | 4.9* | 32
O=C(Nc1c[nH]c2ccccc12)N1CCOCC1 | 3.5* | 2
CCS(=O)(=O)c1nnnn1-c1ccccc1 | 0.1* | -3
NC(=O)c1ccc(-c2cccc(C(F)(F)F)c2)o1 | 95 | 8
O=C(Nc1nnc(-c2ccc3c(c2)CCCC3)o1)C1CCCCC1 | / | -17
C[C@H]1COc2c(C3(N)CC3)c(F)cc3c(=O)c(C(=O)O)cn1c23 | -0.9* | /
CN(C(=O)CSc1nnc(Cc2cccs2)n1CCc1ccccc1)c1ccccc1 | 99 | 12
C[N+](C)(CCOc1ccccc1)Cc1ccccc1 (tested in a mixture with another compound) | 83 | 9
Cc1ccc(-c2nnc(NC(=O)c3ccc4c(c3)OCCO4)o2)c(C)c1 | 64 | /
O=C1OCCN1/N=C/c1ccc([N+](=O)[O-])o1 | -0.9* | /
CCCc1cc(=O)[nH]c(SCC(=O)N(CC(C)C)C2CCS(=O)(=O)C2)n1 (centres undefined) | 80 | -5
Cc1sc2nc[nH]c(=O)c2c1-c1ccccc1 | / | -4
CN1CCC(NC(=O)c2cccs2)CC1 | 109 | 1
CC(C)(C)NC(=S)Nc1cccc(Cl)c1 | 126 | 10
SMILES | Sa growth 42C | Sa helicase inh
Oc1c(C(c2cccs2)N2CCCCC2)ccc2cccnc12 (centres undefined) | 8.1* | 10
CCCSC(=S)c1c(C)[nH]n(-c2ccc(C)cc2)c1=O | 123 | /
O=C(CC(=O)c1c(F)cccc1F)c1ccccc1O | 123 | /
CN(C)c1ccc(/C=N/n2cnnc2)cc1 | 89 | -23
Cc1ccc(CS(=O)(=O)c2ncc(Cl)c(C(=O)Nc3nc4ccc(C)cc4s3)n2)cc1 | 92 | /
CCC(=O)N1CCc2cc(S(=O)(=O)CCC(=O)Nc3ccc4c(c3)OCCO4)ccc21 | 91 | 6
Cc1cccc(OC(=O)c2cc(-c3ccc4c(c3)OCCO4)on2)c1 | 1.8* | /
CCc1ccc2[nH]c3nc(C)cc(C)c3c(=O)c2c1 | 105 | 21
O=C(O)C1C2CCC(CC2)C1C(=O)N1CCN(S(=O)(=O)c2ccc(F)cc2)CC1 (centres undefined) | 105 | 2
O=C(c1ccccc1F)N1c2ccccc2Sc2ccccc21 | 106 | 5
O=S(=O)(Cc1ccccc1)c1nnnn1-c1ccccc1 | -0.2* | 5
CCCCC(=O)Nc1nnc(-c2ccc(Cl)cc2)o1 | -0.3* | 21
Cc1ccc2c(COC(=O)C3COc4ccccc4O3)cc(=O)oc2c1 (centres undefined) | 97 | 6
O=C(O)/C=C/C(=O)Nc1ccc(SC(F)(F)F)cc1 | 100 | -20
COc1ccc(OC)c(NC(=O)c2nc(S(=O)(=O)Cc3ccc(F)cc3)ncc2Cl)c1 | -1.1* | /
Cc1ccc(CC(=O)O)cc1C | 102 | 6
Oc1ccccc1C(Nc1ccccn1)c1ccc2cccnc2c1O (centres undefined) | 4.8* | 1
Cc1cccc(-c2noc(CN(C(=O)CCCN3C(=O)c4ccccc4C3=O)C3CCCCC3)n2)c1 | 121 | 11
O=C(NCc1ccccc1Cl)c1ccc(Cn2cc(Cl)cn2)cc1 | 2.9* | 5
CC(=O)NC(Cc1c[nH]c2ccccc12)C(=O)OCc1cc(=O)n2c3c(sc2n1)CCCC3 (centres undefined) | 91 | 8
CC(=O)Oc1c(Cl)cc(C(=O)O)cc1Cl | 83 | 4
O=C1C2C(C(=O)C3C1C1C=CC3C13CC3)C1C=CC2C12CC2 (centres undefined) | 101 | -5
O=C(O)c1ccccc1SC1CCS(=O)(=O)C1 (centres undefined) | 102 | 2
O=C(COc1coc(CN2CCN(Cc3ccccc3)CC2)cc1=O)N1CCCCC1 | 102 | 6
COC(=O)c1ccc(-n2c(C)ccc2C)cc1 | 106 | 1
CCc1nnc(NC(=O)c2ccc(S(=O)(=O)N(C)c3ccccc3)cc2)o1 | 15 | 10
CCN1/C(=C/c2ccc3cc(C)ccc3[n+]2C)Sc2cc(OC)ccc21 | -1.5* | -26

Screens (PubChem BioAssay)
